Bioassay records as filed in PubChem BioAssay.
Sm TGR block – inhibitors of Schistosoma mansoni thioredoxin glutathione reductase. Q962Y6. purified TGR, DTNB reduction, TNB absorbance 405 nm. Potency, µM (highest dose often 114 µM), for inactives: at the highest dose activity change, negative = inhibition, actives largely listed as inhibitors. actives 3% (n = 360,000); note: % is set by controls: 0 for no effect and ±100 for the full control effect; nearly all actives have a fitted effect of over 60% in size
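TGR 20 nM + NADPH 100 uM (dispensed conc.), cpd preinc 15 min RT; start with NADPH (500 uM addition) then DTNB (15 mM addition). Kinetic TNB absorbance, 405 nm filter. Four-parameter Hill fit across titration.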
SARS PLP yeast – inhibitors of SARS-CoV papain-like protease in yeast | S. cerevisiae expressing SARS-CoV PLpro, growth rescue | Potency, µM (top dose mostly 32.9 µM), for inactives: at the highest dose activity, positive = growth rescue, most hits filed as activators | actives 0.19% (n = 330,000); calls by dose curve; note: 0% is about no effect; nearly all actives have a fitted effect of over 55% in size
AmpC inh detg – inhibitors of E. coli AmpC beta-lactamase with detergent | P00811 | AmpC hydrolysis of nitrocefin, absorbance 480 nm, 0.01% Triton | actives 0.041% (n = 370,000) | Potency, µM (doses to about 114 µM), without a hit: at the highest dose activity change, negative = inhibition, usual class: inhibitors | AID 485294;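 note: 0% = no-compound wells and -100% = no-enzyme wells; nearly all actives have a fitted effect of over 25% in size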
Target sequence (P00811 whole entry, looked up): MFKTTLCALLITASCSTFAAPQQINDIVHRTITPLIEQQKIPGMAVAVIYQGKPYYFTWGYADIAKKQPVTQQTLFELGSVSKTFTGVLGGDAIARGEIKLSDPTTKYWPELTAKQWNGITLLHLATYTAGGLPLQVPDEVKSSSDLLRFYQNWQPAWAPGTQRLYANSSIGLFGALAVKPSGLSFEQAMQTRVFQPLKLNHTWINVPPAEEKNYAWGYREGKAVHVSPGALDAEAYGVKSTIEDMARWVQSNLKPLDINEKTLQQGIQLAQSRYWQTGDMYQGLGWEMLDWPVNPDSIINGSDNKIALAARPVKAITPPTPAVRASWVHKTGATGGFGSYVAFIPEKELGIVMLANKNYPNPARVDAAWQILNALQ
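20 mM phosphate pH 7.0 + 0.01% (detergent screen) or 0.0001% Triton X-100; 5.3 nM AmpC reagent; cpd preinc 15 min RT; nitrocefin (800 uM stock) to start; A480 q20 s × 4 min; Activity was normalised to no-enzyme and no-compound control wells.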
AmpC inh no detg – AmpC beta-lactamase inhibition without detergent. AmpC nitrocefin hydrolysis, absorbance 480 nm, 0.0001% Triton. Potency, µM (doses to about 57.1 µM), inactives show top-dose activity change, negative = inhibition, hits mostly inhibitors. actives 0.52% (n = 330,000). AID 485341;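 note: plate controls were no compound for no effect and no enzyme for full effect; nearly all actives have a fitted effect of over 20% in size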
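20 mM phosphate pH 7.0 + 0.01% (detergent screen) or 0.0001% Triton X-100; 5.3 nM AmpC reagent; cpd preinc 15 min RT; nitrocefin (800 uM stock) to start; A480 q20 s × 4 min; Activity was normalised to no-enzyme and no-compound control wells.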
Pf growth 96h – P. falciparum growth inhibition at 96 hour, primary screen for plastid delayed-death inhibitors; P. falciparum luciferase reporter growth, 96 h; Potency, µM (titrated, usually from 28.7 µM), for inactives: at the top dose activity change, negative = inhibition, hits mostly inhibitors; actives 6.9% (n = 320,000); AID 504834; note: % is set by controls: 0 for no effect and ±100 for the full control effect
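P. falciparum expressing integrated firefly luciferase grown in erythrocytes (2% hematocrit, 0.05% parasitemia final) with compounds for 96 hours at 37 C, 5% CO2. Growth inhibition read as loss of luminescence after adding luciferase detection reagent.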
Pf growth 48h – inhibits P. falciparum growth in the first generation, 48 h. actives 5.9% (n = 310,000). Potency, µM (doses to about 28.7 µM), without a hit: at the highest dose activity change, negative = inhibition, hits mostly inhibitors. AID 504832. P. falciparum luciferase growth in erythrocytes, 48 h; note: % is set by controls: 0 for no effect and ±100 for the full control effect
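Luciferase-expressing P. falciparum in infected erythrocytes (2% hematocrit, 0.1% parasitemia final) in RPMI 1640/0.5% Albumax were exposed to compound for 48 hours at 37 C, 5% CO2; growth read as luminescence.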
* marks the source's active call; other numbers are inactive results; [ ] = dose if it differs, or a comment. A selection: hits, their analogues and other compounds. The true share with any hit is near 12%. Unless noted, calls come from the whole dose curve; as a rule, active = well fitted curve in the direction sought with a large enough effect; inconclusive = small, poorly fitted or top-dose-only effect, or another doubt; inactive = no such curve, though single readings can be large; an effect the other way counts as inactive or inconclusive. Potency is the fitted concentration of half-maximal effect.

How did COC(=O)c1ccc2c(c1O)C(=O)c1ccccc1C2=O do in these assays?
Sm TGR block: -13.3%; SARS PLP yeast: -11.9%; AmpC inh detg: 2.2%; AmpC inh no detg: -0.1%; Pf growth 96h: 4.15µM*

What do the screens show for `Cc1ccc2nc(-c3c[nH]c4ccccc34)c(Nc3ccccc3)n2c1`?
Sm TGR block: -0.6%; AmpC inh detg: 2.4%

What do the screens show for `Cc1c(C(=O)NCC2COc3ccccc3O2)oc2ccc(S(=O)(=O)N3CCOCC3)cc12` (configuration not stated)?
Sm TGR block: -6.4%; SARS PLP yeast: 1.3%; AmpC inh detg: -3.2%; AmpC inh no detg: 39.7%; Pf growth 96h: 21.8%; Pf growth 48h: inconclusive

What do the screens show for `O=C(Nc1ccccc1)N1CCn2c1nc1ccccc12`?
Sm TGR block: 1.0%; SARS PLP yeast: -2.6%; AmpC inh detg: -0.9%; AmpC inh no detg: 3.8%; Pf growth 96h: 6.0%; Pf growth 48h: -0.3%

What do the screens show for `COc1cccc(NC(=O)c2c(C)nn(-c3ccccc3)c2Cl)c1`?
Sm TGR block: -5.5%; SARS PLP yeast: -3.5%; AmpC inh detg: inconclusive; AmpC inh no detg: -4.8%; Pf growth 96h: 4.65µM*; Pf growth 48h: 32.0%

Results for O=C(NCC1OCCc2ccccc21)c1cc(COc2c(F)cccc2F)on1 (configuration not stated) ?
Sm TGR block: 15.6%; SARS PLP yeast: -0.2%; AmpC inh detg: 8.2%; AmpC inh no detg: -18.7%; Pf growth 96h: 13.1µM*; Pf growth 48h: 34.2%

Results for Cc1ccccc1Nc1nc(N)nc(COC(=O)c2ccccc2)n1 ?
Sm TGR block: -1.3%; SARS PLP yeast: 5.0%; AmpC inh detg: -13.4%; AmpC inh no detg: -12.9%; Pf growth 96h: 470.9%; Pf growth 48h: 190.7%

What do the screens show for `COc1cc(OC)c(OC)cc1/C=C1/Cc2ccccc2C1=O`?
Sm TGR block: -16.6%; SARS PLP yeast: -2.7%; AmpC inh detg: -1.4%; AmpC inh no detg: -15.3%; Pf growth 96h: inconclusive; Pf growth 48h: 4.3%

How did CN(CC(=O)Nc1ccc(F)cc1)C(=O)c1ccc(N2C(=O)CCC2=O)cc1 do in these assays?
Sm TGR block: -0.5%; SARS PLP yeast: -6.5%; AmpC inh detg: 3.8%; AmpC inh no detg: -11.4%; Pf growth 96h: 24.5%; Pf growth 48h: 20.6%

How did O=C(NCC(=O)N1CCN(Cc2ccccc2)CC1)c1cc(Cl)cc([N+](=O)[O-])c1 do in these assays?
SARS PLP yeast: -3.5%; AmpC inh no detg: 12.2%

Results for CCOC(=O)c1c(CSc2ccccc2)n(C)c2cc(Br)c(O)c(CN(C)C)c12 ?
Sm TGR block: -0.7%; SARS PLP yeast: 0.4%; AmpC inh detg: 7.9%; AmpC inh no detg: 91.5%; Pf growth 96h: inconclusive; Pf growth 48h: 9.28µM*

Results for CCN(CC)CCCN1C(=O)C(=O)/C(=C(/O)c2ccc3c(c2)CC(C)O3)C1c1ccncc1 (configuration not stated) ?
Sm TGR block: 0.0%; SARS PLP yeast: -4.8%; AmpC inh detg: -9.4%; AmpC inh no detg: -18.0%; Pf growth 96h: inconclusive; Pf growth 48h: 12.0%

Results for Nc1c(S(=O)(=O)c2cccs2)c2nc3ccccc3nc2n1CC1CCCO1 (configuration not stated) ?
Sm TGR block: -17.1%; SARS PLP yeast: 3.5%; AmpC inh detg: -17.4%; AmpC inh no detg: -28.3%; Pf growth 96h: 15.0%; Pf growth 48h: inconclusive

Results for CCCCN(C(=O)C1CCCO1)c1c(N)n(CC(C)C)c(=O)[nH]c1=O (configuration not stated) ?
Sm TGR block: 5.9%; SARS PLP yeast: -0.9%; AmpC inh detg: -18.3%; AmpC inh no detg: -9.0%; Pf growth 96h: 1.4%; Pf growth 48h: 49.5%

What do the screens show for `Clc1ccccc1N1CCN(c2ncnc3nc[nH]c23)CC1`?
Sm TGR block: -1.3%; SARS PLP yeast: -13.8%; AmpC inh detg: inconclusive; AmpC inh no detg: 8.91µM*; Pf growth 96h: 23.9%; Pf growth 48h: 20.6%

Results for O=C(C1=C[C@@H](c2ccc(Br)cc2)C[C@@H](OCc2ccc(CO)cc2)O1)N1CCN(Cc2ccc3c(c2)OCO3)CC1 ?
Sm TGR block: -29.8%; SARS PLP yeast: -0.4%; AmpC inh detg: 5.8%; AmpC inh no detg: 76.8%; Pf growth 96h: 14.7µM*; Pf growth 48h: inconclusive

Results for CSc1ncc(Cl)c(C(=O)Nc2ccc(S(=O)(=O)N3CCC(C)CC3)cc2)n1 ?
Sm TGR block: 6.8%; AmpC inh detg: 16.6%

How did COC1CCCCC1Nc1ccc(C)c(C)c1 (configuration not stated) do in these assays?
Sm TGR block: 3.7%; SARS PLP yeast: 18.5%; AmpC inh detg: -12.0%; AmpC inh no detg: -21.0%; Pf growth 96h: 2.08µM*; Pf growth 48h: -5.7%

Results for N#CSCC(=O)c1cccc2ccccc12 ?
Sm TGR block: 31.6µM*; SARS PLP yeast: -91.2%; AmpC inh detg: inconclusive; AmpC inh no detg: -27.8%; Pf growth 96h: 59.6%; Pf growth 48h: -0.9%

Results for O=C1N(Cc2cccnc2)C[C@@H]2C[C@@H](c3cccc(OCc4ccccc4)c3)N3CCC[C@@]123 ?
Sm TGR block: -31.8%; SARS PLP yeast: 0.4%; AmpC inh detg: -2.2%; AmpC inh no detg: 136.7%; Pf growth 96h: inconclusive; Pf growth 48h: inconclusive

What do the screens show for `Cc1ccccc1OCCC(=O)Nc1ccc(N2CCOCC2)cc1N1CCOCC1`?
Sm TGR block: -3.5%; SARS PLP yeast: 0.1%; AmpC inh detg: -9.2%; AmpC inh no detg: 117.8%; Pf growth 96h: -6.6%; Pf growth 48h: inconclusive

What do the screens show for `S=C(N/N=C/c1cccs1)NC1CC2CCC1C2` (configuration not stated)?
Sm TGR block: 2.5%; SARS PLP yeast: -4.2%; AmpC inh detg: -9.3%; AmpC inh no detg: -45.7%; Pf growth 96h: 10.4µM*; Pf growth 48h: inconclusive

How did N#CC1=C(N)Oc2c(ccc3ccccc23)C1c1cccs1 (configuration not stated) do in these assays?
Sm TGR block: 35.5µM*; SARS PLP yeast: -5.9%; AmpC inh detg: -0.3%; AmpC inh no detg: -59.1%; Pf growth 96h: 8.28µM*

Results for CN(C)S(=O)(=O)c1cc(NC(=O)CN2CCN(c3ccc(O)cc3)CC2)ccc1Cl ?
Sm TGR block: 79.4µM*; SARS PLP yeast: 1.3%; AmpC inh detg: -14.9%; AmpC inh no detg: 0.6%; Pf growth 96h: inconclusive; Pf growth 48h: inconclusive

How did O=C(NC1CCN(S(=O)(=O)c2ccccc2)CC1)c1cccc(F)c1 do in these assays?
Sm TGR block: 1.8%; SARS PLP yeast: 6.1%; AmpC inh detg: 3.5%; AmpC inh no detg: -2.6%; Pf growth 96h: inconclusive; Pf growth 48h: 22.8%

Results for O=C1CC[C@@H](CN(Cc2ccccn2)Cc2nc(Cc3ccccc3)no2)N1 ?
Sm TGR block: -21.0%; SARS PLP yeast: -0.3%; AmpC inh detg: 0.7%; AmpC inh no detg: 18.6%; Pf growth 96h: 16.5µM*; Pf growth 48h: 5.2%

Results for Cc1ccc(/C=C/C(=O)Oc2ccc(C#N)cc2)o1 ?
Sm TGR block: 50.1µM*; SARS PLP yeast: -3.3%; AmpC inh detg: -3.2%; AmpC inh no detg: -24.0%; Pf growth 96h: -11.2%; Pf growth 48h: -15.4%
